Compounds with a hit are over-represented: about 2.3% of the library has one in this group of screens.
IL2 activator – qHTS of IL-2 Activators; activation, % (series mostly up to about 46 µM); IL-2 activation reporter assay, cell-based qHTS; stimulated with anti-CD3/CD4/CD28 beads; in transgenic mouse T cells; hit rate 0.065% among 360,000; AID 652025, 2013; in the data active means activation above about 50%; inconclusive means mostly about 30% to 49%; further: 0% is about no effect
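Unstimulated transgenic mouse T cells; 60-min compound exposure; bead-based TCR/CD4/CD28 stimulation; 18 h culture, 37 degrees C; dual fluorescence (EGFP, DsRed) plate cytometry.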
A549 viability – Nrf2 qHTS screen for inhibitors: counterscreen for cytotoxicity; A549 ARE-Fluc cells, CellTiter-Fluor viability, 18-24 h; Potency, µM (series often up to 46 µM), for the others: at the top dose activity change, negative = cytotoxicity, most hits filed as inhibitors; hit rate 0.16% among 390,000; AID 504648, 2011; further: potency means the concentration at half of the fitted maximal effect; on the % scale 0 is the no-effect control and ±100 the full control effect
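Cytotoxicity counterscreen: CellTiter-Fluor fluorescence was measured in A549 ARE_Fluc cells after 18-24 h of compound exposure in a concentration series. The subsequent BugLite luminescent read reports ARE-luciferase activity.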
Nrf2 inh – Nrf2 qHTS screen for inhibitors; AID 504444, 2011; Potency, µM (doses to about 46 µM), without a hit: at the highest dose activity change, negative = inhibition, most hits filed as inhibitors; hit rate 2.1% among 360,000; A549 ARE-Fluc reporter, luciferase luminescence, 18-24 h; further: potency means the concentration at half of the fitted maximal effect; on the % scale 0 is the no-effect control and ±100 the full control effect; nearly all actives have a fitted effect of over 60% in size
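Two sequential reads on A549 ARE_Fluc cells exposed to compound for 18-24 h: a CellTiter-Fluor fluorescence read for viability, then a luciferase luminescence read for Nrf2/ARE activity.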
Nrf2 activator – qHTS of Nrf2 Activators; AREc32 ARE-luciferase reporter (MCF7-derived line), luminescence, 24 h; hit rate 0.31% among 410,000; Potency, µM (top dose mostly 46.1 µM), for inactives: top-dose activation, actives largely listed as activators; further: potency means the concentration at half of the fitted maximal effect; % of control where 0% means no effect; nearly all actives have a fitted effect of over 65% in size
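Luciferase luminescence (Steady-Glo, 30 min at room temperature) served as the read-out of ARE activation in AREc32 cells treated with compounds for 24 hr at 37 deg C.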
The depositor's hits bear a star; ? = inconclusive; nt = no result shown; [ ] = remark or other dose. Unless noted, the call rests on the fitted dose curve; in most records, active means well fitted curve in the direction sought with a large enough effect; inconclusive means small, poorly fitted or top-dose-only effect, or another doubt; inactive means no such curve, though single readings can be large; an effect the other way counts as inactive or inconclusive.

SMILES	IL2 activator	A549 viability	Nrf2 inh	Nrf2 activator
COc1nnc(-c2ccc(N3CCCCC3)c(N)c2)c2ccccc12	-2	-11%	21µM*	6%
CN1CC2(Cc3cc([N+](=O)[O-])ccc31)C(=O)OC(C)(C)OC2=O	nt	-13%	?	nt
Cc1onc(-c2c(F)cccc2Cl)c1C(=O)Nc1nccs1	-1	1%	-13%	0%
COc1ccc2cc(/C=C/C(=O)N3CCN(CC(=O)N4CCCCCC4)CC3)ccc2c1	-1	-15%	21µM*	5%
COc1ccc(CCNC(=O)c2ccc(Cn3c(=O)c4ccccc4n(Cc4cccc(Cl)c4)c3=O)cc2)cc1OC	nt	1%	?	-1%
COc1ccc(-c2nn(C)c3sc(C(=O)NCc4ccco4)cc23)cc1OC	1	0%	18%	4%
N=c1c2c(ncn1-c1ccccc1)Oc1ccc3ccccc3c1C2c1ccc2c(c1)CCO2 (configuration not stated)	nt	16µM*	?	nt
Cc1ccc(C(c2sc3nc(-c4ccco4)nn3c2O)N2CCCCC2)cc1 (configuration not stated)	nt	-2%	nt	-1%
COc1cc(NC(=O)c2cc3c(s2)-c2ccccc2OC3)cc(OC)c1OC	nt	-11%	21µM*	-5%
O=C(/C=C\Nc1ccccc1Br)c1ccc2c(c1)OCO2	-1	-5%	2.1µM*	0%
Cc1sc2ncnc(N3CCN(S(=O)(=O)c4ccc(C(C)(C)C)cc4)CC3)c2c1C	-1	?	?	-1%
COc1ccc2cc(CCNS(=O)(=O)c3ccc(C)cc3)c(=O)[nH]c2c1	nt	1%	-7%	-1%
Cc1ccc(CNC(=O)c2ccc3c(=O)c(O)c(-c4ccc(C)cc4)[nH]c3c2)cc1	-1	?	21µM*	7%
CN1CCc2nc3sc(C(=O)Nc4cccc(C#N)c4)c(N)c3cc2C1	nt	8%	19%	16%
CCc1cc2c(=O)c(-c3ccc4c(c3)OCCO4)c(C)oc2cc1OS(C)(=O)=O	1	?	23µM*	4%
COc1ccc(NC(=O)c2ccc(-c3nc(CSc4ccc(C)cc4)c(C)o3)cc2)cc1Cl	nt	-13%	23µM*	0%
O=C(Nc1ccc(N2CCOCC2)c(S(=O)(=O)Nc2ccccc2Cl)c1)c1ccccc1	-1	-8%	16µM*	0%
O=C(Nc1cc(F)ccc1F)C1CCN(c2nc3ccccc3n3cccc23)CC1	nt	-14%	7%	-1%
CCn1cc(S(=O)(=O)N2CCN(c3ccc(Cl)cc3)CC2)cn1	-4	-14%	12µM*	0%
CCN(Cc1nc2ccccc2c(=O)[nH]1)C(=O)c1ccc(C)c(NC(=O)c2ccco2)c1	1	-10%	16µM*	2%
COCCNC(=S)NC(=O)c1ccc(C(C)(C)C)cc1	1	-1%	2%	6%
COc1ccc(C(=O)Nc2ccc(Cl)cc2C(=O)NCc2ccco2)cc1OC	-2	?	21µM*	3%
CC1CCc2c(sc(NC(=O)Cc3ccccc3)c2C(=O)Nc2ccc(Cl)cc2)C1 (configuration not stated)	nt	-2%	4%	20%
CC(=O)N1CCc2c(sc3c2c(=O)n(Cc2ccccc2)c(=O)n3Cc2ccccc2Cl)C1	nt	?	18µM*	-1%
Cc1cc(C)n(-c2nnc(C)n2/N=C/c2ccco2)n1	1	7%	-13%	0%
SMILES	IL2 activator	A549 viability	Nrf2 inh	Nrf2 activator
Cc1ccc(C)c(N2CCN(S(=O)(=O)c3ccc4[nH]c(=O)ccc4c3)CC2)c1	-3	3%	-27%	0%
O=c1oc2ccccc2cc1-c1nc(-c2cccs2)cs1	1	22%	nt	2.5µM*
Cc1ccc(NC(=O)c2ccc(-c3nn(C)c(=O)c4ccccc34)cc2)cc1	-1	-6%	?	0%
Cn1c(/C=N/Nc2nc3ccccc3[nH]2)nc2ccccc21	-2	1%	?	8%
CCCC(=O)N1CCN(c2nnc(-c3ccccc3)c3ccccc23)CC1	-1	-1%	-11%	2%
COc1ccc(NC(=O)C(C)Sc2cc(-c3ccccc3)nc(C)n2)cc1Cl (configuration not stated)	nt	?	21µM*	0%
Cc1ccc(C)c(NS(=O)(=O)c2ccc3c(c2)Cc2cc(S(=O)(=O)Nc4cc(C)ccc4C)ccc2-3)c1	-1	-30%	13µM*	12%
O=C(C1CCC(CNS(=O)(=O)c2cccc3nsnc23)CC1)N1CC=C(c2ccccc2)CC1 (configuration not stated)	-2	-11%	21µM*	0%
N#CC(C#N)=C(Nc1ccc(F)cc1)SCc1cccc(Br)c1	-4	?	4.1µM*	?
Cc1[nH]c2ccccc2c1/C=N/NC(=S)NC(C)C	-1	?	15µM*	5%
O=C(CSc1nnc2scc(-c3ccccc3)n12)Nc1ccc(Cl)cc1	nt	1%	4%	0%
O=C(Nc1cc2nn(-c3ccccc3)nc2cc1Cl)c1ccco1	1	1%	nt	1µM*
CCC(CC)C(=O)Nc1ccccc1C(=O)OCc1cc(=O)n2nc(C3CCCCC3)sc2n1	nt	-2%	nt	-1%
CSc1ccc(/C=C/c2nc3ccccc3n2S(=O)(=O)c2ccc(Br)cc2)cc1	nt	-23%	-83%	-3%
Cc1cccc(OCC(=O)Nc2ccc3c(c2)nc(CN2CCCCC2)n3C)c1	-1	13%	?	-1%
O=c1oc2cc(O)ccc2cc1-c1nc2ccccc2o1	3	nt	nt	6%
Cc1cccc(Cn2nnc3c2C(=O)c2ccccc2C3=O)c1	1	?	21µM*	0%
Cc1ccccc1CCNC(=O)c1cc2cc(S(=O)(=O)N3CCCCC3)ccc2n1C	nt	6%	nt	0%
Cc1cccc(-c2n[nH]c(=S)n2/N=C/C=C/c2ccco2)c1	0	-3%	-6%	2.5µM*
CCc1ccc(NC(=O)C2CCN(S(=O)(=O)c3ccc4c(c3)N(C(C)=O)CCO4)CC2)cc1	0	1%	23µM*	3%
O=C(Nc1nc2c(Cl)cccc2s1)c1ccc(Br)o1	3	3%[1.84 µM]	10%	?
CC1CCC(NC(=O)C2(C)Cc3ccccc3C(=O)N2Cc2ccc(Cl)cc2)CC1 (configuration not stated)	nt	-16%	-3%	4%
CC(C)CC(O)C(=O)Nc1cc(C(F)(F)F)ccc1Cl (configuration not stated)	nt	-6%	-6%	nt
N=c1c2c(ccn1Cc1ccccc1)Oc1ccc3ccccc3c1C2c1ccccc1 (configuration not stated)	nt	12µM*	5.2µM*	nt
CN(C)c1cc[n+](CC(=O)Nc2ccc(Cl)cc2)cc1	1	2%	6.5µM*	0%
COc1ccc2c(c1OC)C(=O)N(c1cccc(/C=C/C(=O)O)c1)C2	1	-4%	16µM*	0%
O=C(N1CCc2ccc(S(=O)(=O)N3CCN(S(=O)(=O)c4ccc5c(c4)OCCO5)CC3)cc2C1)C(F)(F)F	nt	-2%	17%	nt
